Hits are enriched below; roughly 4.4% of the tested compounds scored in any of these assays.
IL1B NFkB pot: enhances IL-1B driven NFkB nuclear translocation. HUVEC IL-1B NFkB p65 nuclear translocation imaging. activation, % at 2 µM. 94,000 tested, 0.3% active. AID 819;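 active = activation above 40%, about the mean plus 3 SD, also judged a hit on visual image review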;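 note: percent activation is computed from the nuclear over cytoplasmic p65 intensity ratio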
NFkB transloc inh: blocks IL-1B driven NFkB nuclear translocation in HUVEC cells | HUVEC IL-1B NFkB p65 nuclear translocation imaging | inhibition, % at 2 µM | 94,000 tested, 0.43% active | AID 796;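 active = inhibition above about 30% together with a positive call from visual inspection of the well image, limit read from the data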;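 note: nuclear over cytoplasmic p65 intensity ratio measured by imaging; 0% = IL-1B stimulated DMSO wells and 100% = unstimulated DMSO wells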
HUVEC tox IL1B: HUVEC cytotoxicity counter-screen, IL-1B stimulated; HUVEC cell count loss, Hoechst imaging; cell count reduction, % at 2 µM; 94,000 tested, 0.41% active; AID 845;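 active = cell count reduction more than 3 SD above the screen-wide mean, cut at about 70% in these data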;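 note: normalized per plate to untreated control cells as the no-loss baseline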
Cav3 T inh: human Cav3.2 channel inhibition, primary screen; O95180; Cav3.2-expressing cells, Fluo-4 calcium fluorescence FDSS; hits give low values; B-score at 10 µM; 100,000 tested, 4% active; AID 449739;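 active = single-dose well whose peak fluorescence ratio is a statistical outlier from its plate by either plate-standardised score or position-corrected B-score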
Target sequence (O95180 whole entry, looked up): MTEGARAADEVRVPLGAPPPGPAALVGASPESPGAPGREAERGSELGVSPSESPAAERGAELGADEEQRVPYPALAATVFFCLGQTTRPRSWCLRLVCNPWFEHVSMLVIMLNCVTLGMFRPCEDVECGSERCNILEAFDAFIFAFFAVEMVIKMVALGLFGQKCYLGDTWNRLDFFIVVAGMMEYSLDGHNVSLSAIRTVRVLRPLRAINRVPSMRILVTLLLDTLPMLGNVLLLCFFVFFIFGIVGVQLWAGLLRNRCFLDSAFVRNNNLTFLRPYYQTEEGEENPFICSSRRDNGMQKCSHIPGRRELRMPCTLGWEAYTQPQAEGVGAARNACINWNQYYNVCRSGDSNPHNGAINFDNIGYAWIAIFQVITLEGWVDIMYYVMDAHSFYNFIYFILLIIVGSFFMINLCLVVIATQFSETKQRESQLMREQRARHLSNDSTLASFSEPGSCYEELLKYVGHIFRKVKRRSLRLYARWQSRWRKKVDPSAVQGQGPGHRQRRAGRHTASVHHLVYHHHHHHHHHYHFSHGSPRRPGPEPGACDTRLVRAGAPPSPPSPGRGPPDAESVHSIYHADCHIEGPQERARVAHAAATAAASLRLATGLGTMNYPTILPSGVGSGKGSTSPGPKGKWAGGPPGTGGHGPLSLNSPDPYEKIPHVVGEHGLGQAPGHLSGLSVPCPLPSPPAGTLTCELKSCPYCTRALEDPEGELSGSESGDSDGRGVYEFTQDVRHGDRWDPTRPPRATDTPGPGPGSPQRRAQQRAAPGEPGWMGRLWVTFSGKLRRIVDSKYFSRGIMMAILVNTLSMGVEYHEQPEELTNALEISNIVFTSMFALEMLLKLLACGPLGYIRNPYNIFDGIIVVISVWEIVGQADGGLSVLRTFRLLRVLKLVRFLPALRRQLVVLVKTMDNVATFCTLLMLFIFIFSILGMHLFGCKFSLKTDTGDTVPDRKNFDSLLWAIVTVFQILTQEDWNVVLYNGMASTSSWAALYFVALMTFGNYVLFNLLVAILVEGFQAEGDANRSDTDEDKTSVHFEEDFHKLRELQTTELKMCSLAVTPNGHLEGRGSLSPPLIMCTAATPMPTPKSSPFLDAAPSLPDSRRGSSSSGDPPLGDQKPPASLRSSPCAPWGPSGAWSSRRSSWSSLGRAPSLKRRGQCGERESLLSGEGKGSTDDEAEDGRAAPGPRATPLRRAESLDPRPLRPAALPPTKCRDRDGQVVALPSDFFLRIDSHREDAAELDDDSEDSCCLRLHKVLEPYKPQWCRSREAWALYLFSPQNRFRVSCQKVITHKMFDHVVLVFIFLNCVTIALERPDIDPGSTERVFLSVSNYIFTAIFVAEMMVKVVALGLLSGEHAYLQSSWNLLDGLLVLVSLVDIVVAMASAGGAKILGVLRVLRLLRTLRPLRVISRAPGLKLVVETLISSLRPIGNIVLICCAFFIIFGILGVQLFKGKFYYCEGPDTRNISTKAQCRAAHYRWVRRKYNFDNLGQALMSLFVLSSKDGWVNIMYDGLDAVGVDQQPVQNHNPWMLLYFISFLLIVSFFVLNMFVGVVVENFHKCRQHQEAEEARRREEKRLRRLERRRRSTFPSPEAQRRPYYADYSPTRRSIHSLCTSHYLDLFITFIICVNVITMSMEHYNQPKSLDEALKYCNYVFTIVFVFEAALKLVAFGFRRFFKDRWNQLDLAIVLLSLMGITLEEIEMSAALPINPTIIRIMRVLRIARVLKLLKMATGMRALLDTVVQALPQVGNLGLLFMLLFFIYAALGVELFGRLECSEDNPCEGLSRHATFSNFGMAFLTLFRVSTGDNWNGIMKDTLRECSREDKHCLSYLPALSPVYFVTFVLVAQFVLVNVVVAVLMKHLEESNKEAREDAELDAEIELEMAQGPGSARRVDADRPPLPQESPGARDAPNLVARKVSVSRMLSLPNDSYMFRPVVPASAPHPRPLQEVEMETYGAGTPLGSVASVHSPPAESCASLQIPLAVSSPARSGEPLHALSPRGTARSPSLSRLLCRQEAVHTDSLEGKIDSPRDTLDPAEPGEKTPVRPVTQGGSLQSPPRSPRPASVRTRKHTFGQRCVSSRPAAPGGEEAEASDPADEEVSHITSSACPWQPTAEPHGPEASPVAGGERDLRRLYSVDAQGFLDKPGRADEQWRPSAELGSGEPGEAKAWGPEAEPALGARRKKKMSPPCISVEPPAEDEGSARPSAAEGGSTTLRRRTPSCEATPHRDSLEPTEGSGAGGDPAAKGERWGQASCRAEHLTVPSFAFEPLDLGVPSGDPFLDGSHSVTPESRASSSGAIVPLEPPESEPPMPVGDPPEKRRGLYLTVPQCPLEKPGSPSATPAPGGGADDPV
* hit, by the source's call; nt = no result given.

SMILES	IL1B NFkB pot	NFkB transloc inh	HUVEC tox IL1B	Cav3 T inh
Cc1cc(C)c(OCC(=O)Nc2cccc(NC(=O)c3ccco3)c2)c(Br)c1	nt	nt	nt	-4.45*
CNc1nc(SC)nc2ccsc12	-6.1	6.1	-21.8	-0.0266
CC(NC(=O)Nc1cccc([N+](=O)[O-])c1)(C(F)(F)F)C(F)(F)F	-1.0	1.0	11.1	-4.85*
O=C(NCc1cccc(C(F)(F)F)c1)C1CCN(c2ncccn2)CC1	14.7	-14.7	-23.1	0.14
O=c1cc(N2CCN(c3ccc(F)cc3)CC2)[nH]c(=O)n1Cc1ccc(F)cc1	-7.2	7.2	10.5	-8.8*
COC(=O)COC(=O)c1ccc(Oc2nc(OC)nc(N(C)C)n2)cc1	6.4	-6.4	12.0	0.547
CC(=O)CCc1c[nH]c2c(C(=O)O)cccc12	-41.0	41.0*	-5.1	0.0445
CC(=O)Nc1ccc(S(=O)(=O)NCCc2ccc(F)cc2)cc1	-4.4	4.4	-2.1	-0.492
CCN(CC)C(c1ccc(F)cc1)c1nnnn1C1CCCCC1 (stereo not drawn)	-9.8	9.8	-42.5	-5.02*
O=C(Nc1ccccc1)OCCNC(=O)c1ccccc1	40.0*	-40.0	-65.6	1.14
N#Cc1c(NC(=O)CCn2cnc3ccccc3c2=O)oc(-c2ccccc2)c1-c1ccccc1	-1.2	1.2	0.6	-9.43*
S=C(NCCSCc1ccccc1Cl)Nc1ccccc1	-12.9	12.9	-41.0	-6.43*
COc1nnc(-c2ccc(N3CCCCC3)c(NC(C)=O)c2)c2ccccc12	6.9	-6.9	-11.5	1.11
O=C(CSc1nnc(-c2ccccc2)n1Cc1ccco1)NCc1ccc2c(c1)OCO2	59.1*	-59.1	7.9	-4.12*
Cc1ccccc1N1C(=O)c2cccc3c(N(C)CCO)ccc(c23)C1=O	-2.9	2.9	-58.3	-4.25*
CC1CCN(c2c([N+](=O)[O-])nn(-c3ccc4c(c3)OCCO4)[n+]2[O-])CC1	16.0	-10.4	2.5	-1.52
Cc1ccc(OCCn2c(C3CC(=O)N(Cc4ccccc4)C3)nc3ccccc32)cc1 (stereo not drawn)	-12.8	12.8	0.8	-7.32*
CCN(CC)c1ccc(/C=c2/sc3nnc(-c4ccccc4C)n3c2=O)cc1	3.6	-3.6	-12.3	-2.94
O=C(NCSc1ccnc(SCNC(=O)c2ccc(F)cc2)n1)c1ccc(F)cc1	0.6	-0.6	2.5	-0.141
CCN(C(=O)c1ccc2c(Cl)c3c(nc2c1)CCC3)c1cccc(C)c1	nt	nt	nt	-5.58*
NC(=O)NOCc1ncc(C(F)(F)F)cc1Cl	1.6	-1.6	-9.7	0.0762
O=C(NCC(=O)N(Cc1cccs1)C(C(=O)NC1CCCCC1)c1ccco1)c1ccco1 (stereo not drawn)	18.2	-18.2	31.2	0.488
COc1cccc2sc(Nc3nnc(-c4cccs4)o3)nc12	11.8	-11.8	-1.1	-5.62*
COCCOC(=O)C(C#N)c1nc2ccccc2nc1N1CCCC1 (stereo not drawn)	-4.8	4.8	0.6	0.604
Cc1ccc2nc(SCC(=O)N3CCOCC3)[nH]c2c1	6.7	-6.7	2.4	0.147
SMILES	IL1B NFkB pot	NFkB transloc inh	HUVEC tox IL1B	Cav3 T inh
O=C(NCCO)c1ccc2nc(-c3ccco3)c(-c3ccco3)nc2c1	-9.5	9.5	-4.7	0.497
O=C(CSCc1cccc(Br)c1)N1CCOCC1	-2.7	2.7	-3.7	0.657
C=CCNC(=O)c1ccc(CNS(=O)(=O)c2ccc(NC(C)=O)cc2)cc1	6.5	-6.5	-12.8	0.0768
N#CC1=C(N)N(c2ccccc2)C(c2cccc([N+](=O)[O-])c2)C1(C#N)C#N (stereo not drawn)	7.1	-7.1	5.1	-6.64*
O=C(OCn1nnc2ccccc2c1=O)C1COc2ccccc2O1 (stereo not drawn)	0.8	-0.8	1.4	0.432
Cc1ccc(NC(=O)Cn2c(=O)oc3cc(S(=O)(=O)N4CCC(C)CC4)ccc32)cc1C	17.5	-17.5	-8.3	-5.87*
CCOC(=O)c1ccc(NC(=O)CCc2nc(-c3ccccc3Cl)no2)cc1	nt	nt	nt	-3.78*
[C-]#[N+][C@H](O[C@@H]1O[C@H](CO)[C@@H](O)[C@H](O)[C@H]1O)c1ccccc1	nt	nt	nt	-5.73*
O=[N+]([O-])c1c(C(Cl)Cl)nn(-c2ccccc2)c1N1CCCC1	-8.9	8.9	11.4	-0.648
NS(=O)(=O)c1ccc(CCNC(=O)c2ccccc2F)cc1	-6.7	6.7	-7.6	-0.175
COC(=O)C1=C(C)N=C2SC(C)C(=O)N2C1c1ccc(C(=O)OC)cc1 (stereo not drawn)	12.4	-12.4	-11.1	-4.6*
Cc1cccc(N2C(=O)CSC2c2cccnc2)c1 (stereo not drawn)	-1.9	-1.2	50.4	-0.148
COc1ccc(CNC(=O)Oc2ccccc2)cc1Cl	4.6	-4.6	0.5	-5.19*
CC(=O)c1cccc(NC(=O)N2CCCC2C(=O)NC2CCCCC2)c1 (stereo not drawn)	-4.4	4.4	27.6	0.0305
COc1ccc(CNC(=O)Cn2nc(C(F)(F)F)c3c2CCC3)cc1	-34.6	34.6*	94.1*	0.685
CN=c1sc2ccccc2n1CC(O)COc1ccccc1 (stereo not drawn)	3.3	-3.3	-2.5	-0.914
CCc1cc2cc(C(=O)N3CCN(Cc4ccccc4)CC3)sc2s1	-3.6	3.6	-15.7	-4.77*
O=C(CSCc1cccc(Br)c1)N/N=C/c1ccc2c(c1)OCO2	-10.8	10.8	16.0	-5.4*
COc1ccc(Cl)cc1NC(=O)CN(C1CCCCC1)S(C)(=O)=O	4.0	-4.0	-6.0	-4.31*
CC(C)(C)n1nnnc1C(c1ccc(C(F)(F)F)cc1)N(Cc1ccccc1)Cc1ccco1 (stereo not drawn)	23.8	-23.8	-14.7	nt
CCN(CCCNC(=O)COc1cc(=O)n(CC)c2ccccc12)Cc1ccccc1	nt	nt	nt	0.105
Cc1cc(C(=O)N2CCN(Cc3ccc4c(c3)OCO4)CC2)on1	nt	nt	nt	0.387
CCCn1cc(SCC(=O)Nc2ccc3c(c2)OCO3)c2ccccc21	-4.1	4.1	-31.4	-4.55*
Cc1nn(CC(O)COc2ccc3c(c2)CCC3)c(C)c1Br (stereo not drawn)	2.1	-2.1	-14.9	-1.48
Cc1ccc(S(=O)(=O)N/N=C/c2c(C)nn(-c3ccccc3)c2C)cc1	-1.8	1.8	13.3	-2.47
SMILES	IL1B NFkB pot	NFkB transloc inh	HUVEC tox IL1B	Cav3 T inh
Cc1cc2ncn(C(=O)c3ccc4c(c3)OCO4)c2cc1C	1.7	-1.7	7.6	0.624
CCc1nc(N2CCOCC2)c(C#N)c2c1CCCC2	3.0	-3.0	38.5	-4.46*
CCC(C)C(NC(=O)C1CCC(C)CC1)C(=O)NC1CCN(Cc2ccccc2)CC1 (stereo not drawn)	nt	nt	nt	1.82
CCc1cccc(NC(=O)CCc2nc(-c3cccs3)no2)c1	6.3	-6.3	-8.4	-7.07*
O=C1N=C(O)CN1/N=C/c1ccc(-c2ccc([N+](=O)[O-])cc2)o1	nt	nt	nt	0.185
COC(=O)c1ccc(CSc2nc3ccccc3c(=O)n2Cc2ccco2)o1	7.9	-7.9	-19.9	-2.49

Screening results deposited in PubChem by several laboratories.
